Screens (PubChem BioAssay)
MITF primary: inhibitors of human MITF. O75030. AlphaScreen MITF homodimerization, bead proximity signal. inhibition, % at 2.6 µM. 0.91% of 650,000 active; in the data active means inhibition above about 50%;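 further: 0% = vehicle wells with protein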
FBW7 activator: activators of human E3 ligase FBW7. AlphaScreen FBW7–phospho-cyclin E peptide binding, activator screen. Q969H0. 0.13% of 650,000 active. normalized activity (activation), % at 26.1 µM; in the data active means normalized activity above about 1.9%;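 further: purified mutant Fbw7 with reduced substrate affinity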
GPR151 ag: activators of human GPR151; Q8TDV0; PathHunter beta-arrestin GPR151 cells, luminescence; activation, % at 11.2 µM; 1% of 650,000 active; AID 1508602; in the data active means activation above about 4.9%;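 further: 0% = median of compound wells and 100% = cells with positive control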
Target sequence (Q8TDV0 whole entry, looked up): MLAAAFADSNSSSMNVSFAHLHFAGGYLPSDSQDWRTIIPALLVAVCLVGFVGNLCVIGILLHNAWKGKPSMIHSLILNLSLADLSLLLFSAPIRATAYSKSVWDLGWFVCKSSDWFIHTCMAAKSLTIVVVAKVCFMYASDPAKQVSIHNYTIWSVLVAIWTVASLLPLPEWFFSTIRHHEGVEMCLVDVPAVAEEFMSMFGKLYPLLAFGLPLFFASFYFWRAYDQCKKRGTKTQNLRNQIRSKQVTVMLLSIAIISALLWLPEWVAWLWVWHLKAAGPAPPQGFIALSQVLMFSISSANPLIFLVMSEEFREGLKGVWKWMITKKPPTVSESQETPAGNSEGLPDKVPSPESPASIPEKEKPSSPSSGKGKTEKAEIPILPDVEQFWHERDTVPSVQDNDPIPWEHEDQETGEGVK
TEAD-YAP block: TEAD-YAP interaction inhibition. HEK-TIYL cells, TEAD-Gal4/YAP UAS-luciferase luminescence. inhibition, % at 9.12 µM. 1.4% of 640,000 active. AID 1259422; in the data active means inhibition above about 32%;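 further: 0% = median of test compound wells and 100% = reference inhibitor wells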
Starred values were filed as active, the others as inactive; ! = a repeat was not active. Hits are enriched below; roughly 3.4% of the tested compounds scored in any of these assays.

SMILES	MITF primary	FBW7 activator	GPR151 ag	TEAD-YAP block
O=C(Oc1ccc2c(=O)c(-c3ccc(Cl)cc3)c(C(F)(F)F)oc2c1)c1cncc(Br)c1	2	0	1	-2
Cc1cc(NC(=O)CN2CCC(C(N)=O)CC2)nc2c1c(=O)oc1ccccc12	-7	0	0	7
COc1ccc(CN2CCN(Cc3ccc(F)cc3)CC2)cc1OC	26	0	1	-3
O=c1[nH]c2ccc(S(=O)(=O)NCCCO)cc2[nH]1	21	1.9*	0	5
CCN1CCN(C(c2ccc3ncccc3c2)c2nnnn2C(C)(C)C)CC1 (centres undefined)	10	0	1	0
CN(C)CCNC(=O)c1ccc(-c2cnc3c(Nc4ccc5[nH]ccc5c4)nccn23)cc1	-41	0	-1	39*
CCOc1ccc(C(=O)Nc2ccc(S(=O)(=O)N3CCCCC3c3cccnc3)cc2)cc1 (centres undefined)	2	0	1	33*
O=C(Nc1ccc(OCc2ccccc2)cc1)c1ccc(CN2CCOCC2)cc1	7	0	1	49*
COc1ccc(-c2cnc3c(Nc4cc(OC)c(OC)c(OC)c4)nccn23)cc1	-3	0	1	-8
COC(=O)c1cc2cccc(OC)c2oc1=O	-3	0	-1	-4
O=C(CSc1nc2ccc(NC(=O)c3ccccc3Cl)cc2s1)Nc1cccc([N+](=O)[O-])c1	10	0	0	32*
CCSCCOC(=O)C1=C(C)NC2=C(C(=O)C(C(=O)OC)C(C)C2)C1c1c(F)cccc1Cl (centres undefined)	0	1.9*	1	-15
CC(=O)c1c(NC2CCCCC2)oc(C)cc1=O	-6	0	1	1
NCCCC[C@@H]1NC(=O)[C@@H]2C[C@H](NCc3sc4ccccc4c3Cl)CN2C1=O	5	0	-1	33*
Cc1cc(OC(=O)C(C)C)cc2c1C(=O)/C(=C/c1cccnc1)O2	-4	0	-8	63*
NNC(=O)c1cncn1-c1ccccc1	-16	0	0	37*
CN(C)CCNc1nc(-c2ccc(C(C)(C)C)cc2)nc2ccccc12	9	0	-1	37*
N#C/C(=N/Nc1cccc(C(F)(F)F)c1)C(N)=S	-2	0	0	47*
OC(CNCCNCC(O)COc1ccccc1)COc1ccccc1 (centres undefined)	19	0	-1	7
Cn1c(=O)c2c(nc(CN3CCN(c4ccccc4F)CC3)n2CCCO)n(C)c1=O	19	0	0	-1
Cc1nc(NC(=O)c2ccco2)ccc1I	7	0	-7	39*
c1ccc(N2CCN(c3nc(NCc4cccnc4)c4ncn(-c5ccsc5)c4n3)CC2)nc1	6	0	-2	51*
c1cnc2ccc(Nc3nc4ncnc(Nc5ccc(N6CCOCC6)cc5)c4[nH]3)cc2c1	5	3.9*	-2	36*
O=C1CCCC2=C1C(c1cn[nH]c1-c1ccc(F)cc1)C1=C(CCCC1=O)O2	-8	0	-1	49*
Cc1cc2sc(C)[n+](CCO)c2cc1C	10	0	0	9
SMILES	MITF primary	FBW7 activator	GPR151 ag	TEAD-YAP block
Cc1ccc(CCC(=O)Nc2ccc(Cl)cn2)o1	4	0	-1	41*
COC(=O)C1=C(C)NC2=C(C(=O)c3ccccc32)C1c1cc(Cl)c(OC)c(OC)c1 (centres undefined)	14	0	-1	61*
CC(=O)N[C@H]1[C@H](Oc2ccc3c(C)cc(=O)oc3c2)O[C@H](CO)[C@@H](O)[C@@H]1O	-2	0	0	-1
CCOc1ccc(S(N)(=O)=O)cc1C	17	0	-2	2
Cc1cc(C)nc(N/N=C/c2cc(Br)cc(Br)c2O)n1	50	-1	-2	13
CCC(=O)N1CCc2ccc(NS(=O)(=O)c3ccc4ccccc4c3)cc2C1	1	0	-1	6
Cc1ccc(-c2ncn(-c3ccc(Nc4nccc(-c5cncc(N6CCOCC6)c5)n4)cc3)n2)cn1	7	0	-1	26
COc1ccc(CCNc2ncnc3ccccc23)cc1OC	-1	0	2	63*
CN(C)CCNc1ccn2ncc(-c3ccc4c(c3)OCO4)c2n1	-1	2.0*	-1	-3
Cc1[nH]c2ccccc2c1C(=O)C(=O)N1CCCC1	-3	0	0	8
Cc1nc2c(c(=O)[nH]1)CN(C(=O)Cc1nc(C)sc1-c1ccccc1)CC2	6	1	1	14
O=C(Nc1ccccc1Cl)C1CCCCC1	16	0	0	-1
COc1ccc(C2CC(c3cc(Cl)ccc3O)=NN2C(C)=O)cc1 (centres undefined)	-3	1	0	-3
CC(C)/C=C1/CCCc2c1[nH]c1ccccc1c2=O	3	0	3	42*
CC(C)OC1OC(=O)C(Cl)=C1Nc1ccccc1O (centres undefined)	-2	0	1	3
CCN1C(=O)/C(=C\c2cc(C)n(-c3ccc(Cl)cc3)c2C)C(C(=O)OC)=C1C	23	7.3*	1	-5
CC(C)N(CC(N)=O)C(=O)c1c(F)cccc1Cl	-6	0	-1	6
COc1ccc(-c2nnc(SCC(=O)c3ccc[nH]3)o2)cc1	-5	0	-4	39*
Cc1nc(NCCNC(=O)COc2ccccc2)c2c3c(sc2n1)CCCC3	2	0	0	45*
COc1ccc2c(c1)CC(c1nc3ccc(-c4ccncc4)cc3c(=O)[nH]1)CO2 (centres undefined)	21	1	0	2
CC(=O)c1ccc(-c2ccc(N)c(C(=O)c3ccccc3)c2)cc1	-5	0	0	58*
CS(=O)(=O)Nc1ccc(-c2ccnc(Nc3cccc(S(N)(=O)=O)c3)n2)cc1	6	0	0	2
Cc1ccc(NC(=O)c2ccc(Cl)cc2[N+](=O)[O-])nc1	13	0	0	41*
COc1cc(Nc2nccn3c(-c4ccc(F)c(Cl)c4)cnc23)cc(OC)c1OC	22	-1	-1	53*
COc1cccc(CN2CCN(C(=O)c3cccc(F)c3)CC2)c1	44	0	1	10
SMILES	MITF primary	FBW7 activator	GPR151 ag	TEAD-YAP block
CCCCC(=O)NC(=S)Nc1ccc(C(N)=O)cc1	7	0	0	-21
COC(=O)c1ccc(CC2(C)C(=O)Nc3ccc(-c4cccnc4)cc32)o1 (centres undefined)	18	1	0	13
CC1(C)Cc2ccccc2/C(=C/C(=O)Nc2ccc(Cl)cc2)N1	5	0	-1	-2
COc1ccc(N(/C=C2\Sc3ccccc3C2=O)C(C)=O)cc1	19	0	-8	51*
O=C(c1ccc(Cl)cc1)c1ccc(NC(=O)c2cc(Br)cc(Br)c2O)cc1Cl	-3	0	-2	-5
CCC/C=N/NC(=O)c1cccc(O)c1	9	0	-2	34*
Cc1ccc(C)c(C2=NN(c3nc(-c4ccc(C)c(C)c4)cs3)C(c3cccc([N+](=O)[O-])c3)C2)c1 (centres undefined)	10	0	1	-1
N#Cc1c2c(c(Cl)n3c1nc1ccccc13)CCC2	11	1.9*	0	2
N#C/C(=C(/O)COc1ccccc1)c1nnc2n1CCCCC2	-5	0	-1	2
